Screening data from PubChem.
DAX1 inh-1 – inhibitors of DAX1 repression of SF-1 activated StAR promoter; HEK293T StAR-luciferase reporter, SF-1/DAX-1 repression relief; inhibition, % at 6.8 µM; 370,000 tested, 1.1% active;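 active = inhibition above the mean over all tested compounds plus 3 SD, cut at about 3.6% in these data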;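 note: 0% = DAX-1 cells with DMSO and 100% = cells lacking DAX-1 with DMSO; higher inhibition means more luminescence from relief of DAX-1 repression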
hcDAF12 agonist – activators of H. contortus DAF-12 nuclear receptor; HEK293 hcDAF-12 lit1-tk-luc reporter, luminescence; 0% DMSO, 100% Δ7-dafachronic acid; activation, % at 6.8 µM; 370,000 tested, 1.4% active;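 active = activation above the mean of all tested compounds plus 3 SD, cut at about 5.5% in these data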;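 note: 100% = response to 3 µM Δ7-dafachronic acid high control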
hgDAF12 agonist – activates the H. glycines DAF-12 receptor ligand-binding domain. HEK293 GAL4-hgDAF12 UAS-luciferase reporter, agonist luminescence; normalized to butyrate control. activation, % at 6.8 µM. 370,000 tested, 1.8% active;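 active = activation above a cutoff set at the mean of all screened compounds plus 3 SD, cut at about 10% in these data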;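 note: 0% = DMSO wells and 100% = sodium butyrate wells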
ssDAF12 agonist – activators of S. stercoralis DAF-12 nuclear receptor; HEK293 ssDAF-12/GRIP1 lit1-tk-luc reporter, luminescence; % of 3 µM dafachronic acid response; activation, % at 6.8 µM; 370,000 tested, 1% active; AID 652126;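 active = activation above the mean over all tested compounds plus 3 SD, cut at about 0.9% in these data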;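 note: 0% = DMSO-only wells and 100% = 3 µM delta7-dafachronic acid wells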
DAX1 inh-2 – inhibitors of human orphan nuclear receptor DAX1 (NR0B1) | 340,000 tested, 0.99% active | P51843 | HEK293 Gal4-DAX1 luciferase reporter, luminescence | inhibition, % at 6.75 µM;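 active = inhibition above the mean over all tested compounds plus 3 SD, cut at about 4.2% in these data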;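 note: 0% = DAX1-transfected cells with DMSO and 100% = empty-vector control cells with DMSO; inhibition shows as a rise in luminescence from relieved DAX1 repression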
Target sequence (P51843 207-470 limits assumed): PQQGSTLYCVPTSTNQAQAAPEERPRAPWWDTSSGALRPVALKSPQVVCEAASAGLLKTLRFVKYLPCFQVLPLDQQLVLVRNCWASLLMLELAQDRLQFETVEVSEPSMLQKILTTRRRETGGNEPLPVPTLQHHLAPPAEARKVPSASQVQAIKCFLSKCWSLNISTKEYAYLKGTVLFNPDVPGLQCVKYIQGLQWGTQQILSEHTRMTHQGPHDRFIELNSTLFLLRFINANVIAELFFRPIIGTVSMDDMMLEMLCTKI
hgDAF12 conf – hgDAF-12 agonism, confirmation assay. shares compounds with hgDAF12 agonist. HEK293 GAL4-hgDAF12 luciferase reporter, agonist mode; percent of butyrate response. activation, % at 6.8 µM. 3,300 tested, 80% active;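 active = mean activation over triplicate wells above the hit cutoff derived from the earlier primary screen, cut at about 11% in these data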;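 note: 0% = DMSO low control and 100% = 2 mM sodium butyrate high control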
LXR ag 2 – LXR-beta agonism as DAF-12 counter-screen; shares compounds with hgDAF12 agonist; HEK293 Gal4-LXR luciferase reporter, 24 h; activation, % at 6.8 µM; 3,300 tested, under 10 active; AID 743051;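 active = mean activation of the triplicate above a set limit carried over from the primary screen, none filed active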
Starred values were filed as active, the others as inactive; nt = no result shown. In the library only some 4.1% were active in any assay of this set; here they are far more common.

SMILES | DAX1 inh-1 | hcDAF12 agonist | hgDAF12 agonist | ssDAF12 agonist | DAX1 inh-2 | hgDAF12 conf | LXR ag 2
CNc1cncc(-c2ccc(CN(C)C)cc2)n1 | 4.0* | 2 | 16* | -1 | nt | 9 | 0
CCC(CC)c1nnc(NC(=O)c2cc(-c3ccccc3)nc3ccccc23)s1 | 0 | -1 | 1 | -2 | 0 | nt | nt
O=C(CCn1c(=O)oc2ccccc21)NCCN1CCc2ccccc2C1 | 0 | 4 | 1 | -1 | 0 | nt | nt
COc1ccc(Oc2cnn(-c3ccccc3)c(=O)c2Br)cc1 | -2 | -1 | 56* | -1 | -1 | 1 | 0
Cc1ccc2nc(-c3ccccn3)c(Nc3ccccc3C)n2c1 | 0 | -3 | -6 | -1 | 1 | nt | nt
O=Cc1ccc(-c2nc3ccccc3s2)o1 | 2 | 6.0* | 14* | 0 | -1 | 11* | 0
O=C(Nc1ccon1)c1ccc(N2CCCCC2)c([N+](=O)[O-])c1 | 2 | 3 | 15* | 0 | 2 | 17* | 1
Cc1cccc(NC(=O)CN2CCN(C(=O)c3cc(C4CC4)nn3-c3ccccc3)CC2)c1C | 0 | 3 | -4 | -1 | 0 | nt | nt
CCOCc1nnc(NC(=O)c2cccc(OC)c2)s1 | 2 | 2 | 4 | 0 | 2 | nt | nt
Cc1ccc(-c2cc(-c3nnc(SCC(=O)Nc4nccs4)n3N)[nH]n2)cc1 | 2 | 4 | 13* | 0 | nt | 10* | 0
CC(=O)CSc1ncnc2c1cnn2-c1ccccc1 | 3 | 3 | 17* | 0 | 3 | 17* | 1
Cc1ccc(-c2nc3cccnc3s2)cc1NS(C)(=O)=O | 3 | 6.4* | 14* | 0 | 1 | 7 | 0
O=C(c1ccc(Cl)s1)N1CCc2ccccc21 | 2 | 6.4* | 15* | 1.5* | 3 | 18* | 0
O=C(Nc1nccs1)c1ccc(-c2ccc([N+](=O)[O-])cc2)o1 | 2 | 4 | 18* | 0 | 0 | 12* | 1
COc1cccc(C=NNC(=O)CSc2nc3ccccc3[nH]2)c1O | -4 | -3 | -7 | -2 | nt | nt | nt
O=C(Nc1nccs1)c1ccc(-c2ccc(F)cc2)o1 | 3 | 2 | 17* | 1 | 1 | 14* | 1
CCN1C(=O)N[C@H]2C[C@@H](c3ccccc3)[C@@H](C)[C@@H](C(=O)N3CCCC3)C[C@H]21 | -1 | 0 | -1 | -1 | nt | nt | nt
CNC(=O)c1ccccc1C1(O)c2ccccc2CCc2ccccc21 | 0 | 0 | -1 | -1 | nt | nt | nt
COC(=O)[C@]12C[C@H](CC(=O)NCCC(C)C)C(=O)N(Cc3ccccc3)C1=C[C@H](C(C)(C)C)O[C@@H]2C | -1 | 2 | -1 | -1 | nt | nt | nt
C[C@H](O)[C@@H]1C(=O)N2CCc3c([nH]c4cccc(-c5ccccc5)c34)[C@@H]2C[C@@H]1N(C)C(=O)OCc1ccccc1 | 0 | -1 | 2 | -1 | nt | nt | nt
Cc1c(C(=O)Nc2cccnc2)oc2ccc(Br)cc12 | 1 | 5 | 14* | 1.7* | 4 | 14* | 1
O=C(/C=C/c1ccccc1)Nc1ccc(Cl)cn1 | 1 | 1 | 14* | -1 | -2 | 20* | 1
Cc1cc(NS(=O)(=O)c2ccc(NC(=O)Cc3ccc(Cl)c(F)c3)cc2)no1 | -1 | -3 | -1 | -2 | nt | nt | nt
Cc1ccc2c(c1)C1CS(=O)(=O)N(C3CCCC3)C(=O)N1C2 (stereo not drawn) | 1 | 2 | 3 | -1 | nt | nt | nt
CC(C)Oc1ccc(S(=O)(=O)N2CCCCCC2)c2ccccc12 | 0 | -4 | -3 | -1 | nt | nt | nt
N#Cc1c(NC(=O)c2ccccc2)sc2c1CCC2 | 0 | 5.7* | 16* | 1 | -1 | 23* | 1
O=C(Nc1ccc(CN2CCOCC2)cc1)c1cccc(F)c1 | 3 | 0 | 15* | 0 | 3 | 14* | 0
COc1ccccc1NC(=O)Cc1cccc2ccccc12 | 0 | -2 | -2 | -1 | -1 | nt | nt
N/C(Cc1ccc(Cl)cc1Cl)=N\OC(=O)Cc1cccs1 | 0 | 3 | 3 | -1 | 1 | nt | nt
C/C(=N\NC(=O)c1ccc(Cl)cc1)c1cccs1 | 4.4* | 4 | 15* | 1.8* | 0 | 18* | 1
